Test results published in PubChem BioAssay (NCI).
This is part of a sample that, as a whole, favours compounds with a hit. Of some 79,000 tested, about 15% had one in any assay. Active and inactive are the calls of the source. Rule as the data show it: active = growth inhibition above about 70%; inactive = the rest.

Columns and labels:
[1] = NCI Yeast Anticancer Drug Screen. Data for the sgs1 mgt1 strain (AID 161);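 also: 0% = growth of cultures given vehicle only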; conditions: S. cerevisiae sgs1 mgt1 strain, stronger effect = higher value
In short: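 Mutant yeast exposed to compound; growth scored against vehicle-only wells.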

[2] = NCI Yeast Anticancer Drug Screen. Data for the CLN2oe strain (AID 163);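 also: 0% = growth of vehicle-only control cultures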; conditions: S. cerevisiae CLN2oe strain, stronger effect = higher value
In short: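 Read-out: yeast growth inhibition, expressed relative to vehicle-only controls. The strain bears an engineered cell-cycle alteration.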

[3] = NCI Yeast Anticancer Drug Screen. Data for the cln2 rad14 strain (AID 165);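 also: 0% = growth equal to vehicle treated cultures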; conditions: S. cerevisiae cln2 rad14 strain, stronger effect = higher value
In short: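 cln2 rad14 yeast strain; compound exposure; growth inhibition read vs vehicle controls.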

[4] = NCI Yeast Anticancer Drug Screen. Data for the bub3 strain (AID 167); conditions: S. cerevisiae bub3 mutant strain, stronger effect = higher value
In short: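 Growth of a checkpoint-deficient yeast mutant is measured after compound exposure. Values represent inhibition relative to vehicle.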

[5] = NCI Yeast Anticancer Drug Screen. Data for the wt2 strain (AID 169);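 also: 0% = growth of vehicle-treated yeast cultures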; conditions: S. cerevisiae wt2 strain growth inhibition, stronger effect = higher value
In short: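 Read-out: growth inhibition versus vehicle-treated control cultures after compound exposure of the yeast strain.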

[6] = NCI Yeast Anticancer Drug Screen. Data for the mlh1 strain (AID 171);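 also: 0% = growth of vehicle-treated control cultures of the same strain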; conditions: S. cerevisiae mlh1 strain growth inhibition, stronger effect = higher value
In short: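 Read-out: growth inhibition versus vehicle controls. Strain: engineered yeast with a defined DNA repair or cell cycle defect, compound-treated.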

[7] = NCI Yeast Anticancer Drug Screen. Data for the sgs1 strain (AID 173);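 also: 0% = growth of vehicle-only control cultures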; conditions: S. cerevisiae sgs1 mutant, stronger effect = higher value
In short: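 Read-out: yeast growth inhibition relative to vehicle controls, following compound exposure of a strain with a defined DNA repair/cell cycle alteration.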

[8] = NCI Yeast Anticancer Drug Screen. Data for the mlh1 rad18 strain (AID 175); conditions: S. cerevisiae mlh1 rad18 strain growth inhibition, stronger effect = higher value
In short: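 Yeast w/ defined DNA-repair lesions; compound exposure; growth vs vehicle controls → % inhibition.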

[9] = NCI Yeast Anticancer Drug Screen. Data for the rad18 strain (AID 177); conditions: S. cerevisiae rad18 mutant growth inhibition, stronger effect = higher value
In short: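 Readout: growth inhibition vs vehicle controls. Cells: genetically altered yeast strain, DNA repair defect.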

[10] = at 5.0 µM (retest, dose inferred, filed as 0.5)
[11] = at 50.0 µM (retest, dose inferred, filed as 5.0)

Measured: growth inhibition

COc1ccc2c(c1)CCCC(Br)C2=O (configuration not stated)
inactive: [1]; [10] 17% | [2]; at 1.2 µM 1% | [2]; at 3.7 µM 11% | [2]; at 11.0 µM -9% | [2]; at 33.0 µM 45% | [3]; [10] 39% | [3]; [11] 59% | [3]; at 50.0 µM 34.3% | [4]; at 1.2 µM -7% | [4]; at 3.7 µM -10% | [4]; [10] -12% | [4]; at 11.0 µM -4% | [4]; at 33.0 µM 50% | [5]; at 1.2 µM -41% | [5]; at 3.7 µM -53% | [5]; at 11.0 µM -22% | [5]; at 33.0 µM 60% | [6]; at 1.2 µM 26% | [6]; at 3.7 µM 23% | [6]; at 11.0 µM 36% | [7]; at 1.2 µM 34% | [7]; at 3.7 µM 43% | [7]; at 11.0 µM 35% | [8]; [10] 6% | [9]; at 1.2 µM 32% | [9]; at 3.7 µM 45% | [9]; at 11.0 µM 54%
active: [1]; [11] 90% | [1]; at 50.0 µM 88.3% | [2]; at 100.0 µM 96% | [4]; [11] 97% | [4]; at 50.0 µM 90.1% | [4]; at 100.0 µM 97% | [5]; at 100.0 µM 98% | [6]; at 33.0 µM 78% | [6]; at 100.0 µM 98% | [7]; at 33.0 µM 74% | [7]; at 100.0 µM 99% | [8]; [11] 73% | [8]; at 50.0 µM 92.4% | [9]; at 33.0 µM 87% | [9]; at 100.0 µM 99%
